Measurements published in PubChem BioAssay (NCATS).
Results filed as inconclusive are left out. Calls of active or inactive are those of the source. Calls come from the whole dose curve.

Target: Peroxisome proliferator-activated receptor delta (Homo sapiens) (UniProt Q03181)
Assay: qHTS assay for small molecule agonists of peroxisome proliferator-activated receptor delta signaling (AID 588534);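 note: 0% = DMSO basal wells and 100% = positive control agonist at 10 µM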
Conditions: HEK293T PPARdelta-UAS-bla, beta-lactamase ratio, 18 h; series mostly up to 76.7 µM; activation: at the top concentration
Procedure, shortened: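 Fluorescence from CCF4 substrate cleavage by beta-lactamase reporter, read 2 hrs at RT, measured agonist activity. Compounds were tested with 18 hrs exposure at 37 C. Concentration-response data fitted to Hill equation.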

Peroxisome proliferator-activated receptor delta (Homo sapiens), sequence (Q03181 whole entry, looked up): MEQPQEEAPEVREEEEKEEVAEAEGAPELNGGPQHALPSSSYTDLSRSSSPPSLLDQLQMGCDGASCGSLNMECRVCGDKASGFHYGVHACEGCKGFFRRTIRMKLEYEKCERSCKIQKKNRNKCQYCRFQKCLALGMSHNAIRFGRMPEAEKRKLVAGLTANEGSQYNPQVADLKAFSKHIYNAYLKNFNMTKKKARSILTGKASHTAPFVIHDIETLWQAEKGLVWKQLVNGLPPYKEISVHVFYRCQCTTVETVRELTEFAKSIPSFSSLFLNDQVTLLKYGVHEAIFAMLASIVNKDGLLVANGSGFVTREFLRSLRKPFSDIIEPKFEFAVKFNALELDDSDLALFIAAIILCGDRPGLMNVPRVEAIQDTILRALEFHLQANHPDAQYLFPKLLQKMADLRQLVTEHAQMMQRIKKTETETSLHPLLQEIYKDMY

Which “activation” value does the source give for Oc1c(Cl)cc(Cl)c(Cl)c1Cl here?
Its value is 2.04% (inactive).

Which “activation” value does the source give for CCCCCCCOC(=O)c1ccccc1C(=O)OCCCCCCC here?
Its value is 1.7% (inactive).

With C1OCOCO1 as the compound, how does the “activation” value read?
Its value is 0.0384% (inactive).

For CCCCCCCCCCCCCCCCN(C)C, which “activation” value is on record?
The value was 2.03% (inactive).

With C=CCCCCCCC=C as the compound, how does the “activation” value read?
The value was 6.81% (inactive).

For CCCCOC(=O)[C@@H](C)Oc1ccc(Oc2ccc(C(F)(F)F)cn2)cc1, which outcome is on record?
Its outcome is “inactive”.

How did the outcome turn out when CC(=O)CC(=O)Nc1ccccc1 was run?
Its outcome is “inactive”.

How did the “activation” value turn out when CSc1ccc(Cl)cc1 was run?
Its value is 7.79% (inactive).

For O=S(=O)(O)c1ccc(N=Nc2cc(S(=O)(=O)O)c3ccccc3c2O)c2ccccc12, which “activation” value is on record?
The value was 3.71% (inactive).

Cc1ccc(CO)cc1 was tested. Which “activation” value did it give?
Its value is 6.92% (inactive).

For Cc1cc(C)cc([N+](=O)[O-])c1, which “activation” value is on record?
The value was 3.44% (inactive).

Which “activation” value does the source give for Nc1c(Cl)cc(Cl)cc1Cl here?
Its value is 5.47% (inactive).

COC(=O)c1c(Cl)nn(C)c1S(=O)(=O)NC(=O)Nc1nc(OC)cc(OC)n1 was tested. Which “activation” value did it give?
Its value is 3.3% (inactive).

Which “activation” value does the source give for CCCCC here?
The value was 10.7% (inactive).

Which “activation” value does the source give for CCCCCCCCCCCCCCCO here?
Its value is 0.0793% (inactive).

For CCOC(=O)NCCOc1ccc(Oc2ccccc2)cc1, which “activation” value is on record?
Its value is 0.319% (inactive).

With CC(C)=CCC/C(C)=C\CO as the compound, how does the “activation” value read?
Its value is 3.32% (inactive).

How did the “activation” value turn out when C#CCOC(=O)[C@@H](C)Oc1ccc(Oc2ncc(Cl)cc2F)cc1 was run?
The value was -11.4% (inactive).

NC(=O)Nc1nc2ccccc2[nH]1 was tested. Which “activation” value did it give?
Its value is 2.79% (inactive).

CCCC[O][Al]([O]CCCC)[O]CCCC was tested. Which “activation” value did it give?
The value was 6.52% (inactive).

How did the “activation” value turn out when C=CC(=O)CC was run?
Its value is 4.28% (inactive).

With C[Si]1(C)O[Si](C)(C)O[Si](C)(C)O1 as the compound, how does the “activation” value read?
Its value is -3.5% (inactive).

With CNc1nc(=O)n(C2CCCCC2)c(=O)n1C as the compound, how does the “activation” value read?
Its value is 0.526% (inactive).

Which “activation” value does the source give for C[Si](C)(Cl)[Si](C)(C)Cl here?
Its value is -3.96% (inactive).

Which “activation” value does the source give for O=C(O)c1ccccc1Cl here?
Its value is -6.96% (inactive).

With CC(C)CCC[C@@H](C)[C@H]1CC[C@H]2[C@@H]3CC=C4C[C@@H](O)CC[C@]4(C)[C@H]3CC[C@]12C as the compound, how does the “activation” value read?
The value was -6.63% (inactive).
